Source: PubChem BioAssay
MCF10A rerep: induces DNA re-replication in MCF 10a normal breast cells | AID 624296 | 350,000 tested, 2.9% active | MCF 10A DNA re-replication, Hoechst nuclear intensity, 48 h | Potency, µM (titrated, usually from 46.1 µM), for inactives: at the highest dose activity, positive = re-replication, usual class: activators; further: % of control where 0% means no effect; nearly all actives have a fitted effect of over 50% in size
KB-V1 cytotox: KB-V1 MDR subline cytotoxicity; 400,000 tested, 3.4% active; KB-V1 MDR cells viability, CellTiter-Glo, 72 h; AID 1347076; Potency, µM (highest dose often 46.1 µM), most hits filed as cytotoxic; further: on the % scale 0 is the no-effect control and ±100 the full control effect; nearly all actives have a fitted effect of over 60% in size
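Compound-treated KB-V1 multidrug-resistant cells, 72 h, 37 degrees C; viability by CellTiter-Glo. Fitted qHTS curves give the values.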
RGS4 inhibitor: inhibitors of human regulator of G protein signaling 4. P49798. Transcreener GDP fluorescence polarization, RGS4-accelerated GTP hydrolysis. Potency, µM (top dose mostly 114 µM), inactives show at the top dose activity change, negative = inhibition, usual class: inhibitors. 390,000 tested, 0.039% active; further: on the % scale 0 is the no-effect control and ±100 the full control effect; nearly all actives have a fitted effect of over 75% in size
Target sequence (P49798 whole entry, looked up): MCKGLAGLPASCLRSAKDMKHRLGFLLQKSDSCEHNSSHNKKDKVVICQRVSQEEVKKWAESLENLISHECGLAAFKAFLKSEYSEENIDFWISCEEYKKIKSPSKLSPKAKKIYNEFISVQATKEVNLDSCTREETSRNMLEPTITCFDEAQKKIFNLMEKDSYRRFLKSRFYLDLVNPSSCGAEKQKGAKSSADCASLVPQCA
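MLSMR compounds (23 nl, pin-transferred) preincubated 10 min at room temperature with a 500nM (2x) first reagent, then RGS4 at 900nM (2x) plus Transcreener GDP mix added; fluorescence polarization (620/688 nm) read before and after 90 min at 30 °C.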
SW480 rereplic: inducers of DNA re-replication in SW480 colon cancer cells | 340,000 tested, 1.8% active | SW480 DNA re-replication, Hoechst DNA content imaging, 48 h | AID 624297 | Potency, µM (top dose mostly 46.1 µM), for the others: top-dose re-replication activation, hits mostly activators; further: % of control where 0% means no effect; nearly all actives have a fitted effect of over 55% in size
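DNA re-replication was detected as more nuclei of elevated Hoechst intensity after 48 hr exposure to compound (23 nL pinned per well of 250 cells).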
TSG101-PTAP inh: blocks PTAP/TSG101 interaction to inhibit HIV-1 budding | Q99816 | Fluorescence polarization, FITC-PTAP peptide / Tsg101 binding | Potency, µM (doses to about 115 µM), inactives show at the top dose activity change, negative = inhibition, hits mostly inhibitors | 340,000 tested, under 10 active | AID 493005; active means well fitted inhibition curve with a large enough effect in the main read-out, with a control signal flat, not every such curve was filed as active; inconclusive means small, poorly fitted or top-dose-only effect, or effect the other way, or a change in a side signal; inactive means no such curve, though single readings can be large or run the other way; further: % of control where 0% means no effect
Target sequence (Q99816 whole entry, looked up): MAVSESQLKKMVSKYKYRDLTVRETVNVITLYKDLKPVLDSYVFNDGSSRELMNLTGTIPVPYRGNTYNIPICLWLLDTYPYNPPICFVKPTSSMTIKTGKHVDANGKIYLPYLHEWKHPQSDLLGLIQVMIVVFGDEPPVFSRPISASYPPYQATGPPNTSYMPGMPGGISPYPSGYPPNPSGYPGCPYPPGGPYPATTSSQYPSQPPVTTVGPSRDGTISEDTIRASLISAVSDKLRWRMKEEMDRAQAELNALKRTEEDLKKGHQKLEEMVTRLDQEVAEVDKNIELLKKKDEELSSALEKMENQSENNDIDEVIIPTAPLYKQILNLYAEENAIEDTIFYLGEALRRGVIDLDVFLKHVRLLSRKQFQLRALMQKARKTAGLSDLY
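FP read-out: FITC-PTAP peptide, 50 nM final, binding Tsg101 binding domain, 10 uM final; 20 min, r.t.; 10 mM HEPES pH 7.5, 0.15 M NaCl, 0.01% Tween 20, 3 mM EDTA, 0.1 mM TCEP.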
KB-3-1 tox: kills parental KB-3-1 adenocarcinoma cells; 400,000 tested, 1.4% active; KB-3-1 viability, CellTiter-Glo ATP luminescence, 72 h; Potency, µM (titrated, usually from 46.1 µM), usual class: cytotoxic; AID 1347075; further: on the % scale 0 is the no-effect control and ±100 the full control effect; nearly all actives have a fitted effect of over 60% in size
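Parental KB-3-1 viability, qHTS format: 72 h compound exposure, 37 °C; CellTiter-Glo; media-only wells and DMSO plates as controls; concentration-effect fits on corrected data.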
Active calls of the source: *; i = inactive; ? = inconclusive; . = no result shown; ! = not active in a repeat; [ ] = remark or other dose. A selection: hits, their analogues and other compounds. The true share with any hit is near 6.6%. Unless noted, the call rests on the fitted dose curve; in most records, active means well fitted curve in the direction sought with a large enough effect; inconclusive means small, poorly fitted or top-dose-only effect, or another doubt; inactive means no such curve, though single readings can be large; an effect the other way counts as inactive or inconclusive. Potency means the concentration at half of the fitted maximal effect.

SMILES | MCF10A rerep | KB-V1 cytotox | RGS4 inhibitor | SW480 rereplic | TSG101-PTAP inh | KB-3-1 tox
Cn1c(=O)oc2cc(NC(=O)CCl)ccc21 | 17% | ? | 7%[56.9 µM] | ? | -2% | ?
CC(C)CCOP(=O)(c1ccc(N(C)C)cc1)C(O)c1ccc(Cl)cc1Cl (configuration not stated) | ? | ? | -8% | ? | -3% | ?
COc1cccc(-n2c(-c3ccoc3)nc3ccccc3c2=O)c1 | 10% | 15µM* | 39% | 8% | -6% | i
O=C(O)c1cccc2nc3ccccc3nc12 | 0% | i | -9% | 8.2µM* | -5% | i
COCCNC(=O)c1c(N)n(CCC(C)C)c2nc3ccccc3nc12 | 3.3µM* | 16µM* | 6% | ? | -4% | i
CCOc1ccc(NC(=O)C2CCCN2C(=O)Oc2ccccc2)cc1 (configuration not stated) | -2% | ? | -24% | ? | 0% | ?
O=Cc1cn(Cc2ccc(Br)cc2)c2ccccc12 | 6% | ? | ? | -5% | -7% | 10µM*
Cc1c(P(=S)(c2ccccc2)c2ccccc2)[n+]2ccccc2n1C | 0.73µM* | ? | -1% | -18% | -1% | 2.6µM*!
CCN(CC)c1ccc(NC(=O)c2cccc(C)c2)cc1S(=O)(=O)Nc1ccccc1OC | 0% | ? | ? | . | -3% | i
Nc1c(C(=O)Nc2ccc(OC(F)(F)F)cc2)sc2nc3c(cc12)N1CCC3CC1 | . | . | -20% | . | . | .
CCC(=NCCC(c1ccccc1)c1ccccc1)c1c(O)n(C)c(=O)n(C)c1=O | 8.2µM* | ? | 12% | -3% | -2% | ?
OC(c1cccc(Cl)c1)(c1cccc(Cl)c1)C1CN2CCC1CC2 (configuration not stated) | ? | ? | 7% | 7% | -6% | ?
CC1(C)C(C(=O)N2CCN(c3ccc(Cl)cc3)CC2)C1(C)C | 15% | i | 22% | 8% | -3% | i
CCCCCCCn1c(=O)c(C(=O)Nc2cnccn2)c(O)c2ccccc21 | 3.7µM* | 2.6µM* | -17% | ? | -6% | 3.3µM*
CCOC(=O)C(C#N)=C(c1ccccc1)c1ccccc1 | ? | . | . | 0% | . | .
COc1ccc2c(c1)c(CCN1CCOCC1)c(C)n2C(=O)c1cccc(Cl)c1Cl | . | . | 13%[56.9 µM] | . | . | .
Nc1c(C(=O)NC2CCCC2)c2nc3ccccc3nc2n1CC1CCCO1 (configuration not stated) | 7.3µM* | i | -40% | 15µM* | -2% | i
CCc1ccc(-c2nn(Cc3ccccc3)cc2C=O)cc1 | 0% | i | 17% | 4.6µM* | -2% | i
CCc1cc(=O)oc2c(C)c(OCC(=O)N3CCC[C@@H]3C(=O)O)ccc12 | -11% | i | -17% | -1% | 0% | i
COc1ccc(C(CNC(=O)Cc2ccc(Cl)c(Cl)c2)N2CCCCC2)cc1 (configuration not stated) | ? | . | -18% | 11% | -2% | .
O=C(Cn1c(=O)oc2cc(S(=O)(=O)N3CCCC3)ccc21)Nc1cccc(C(F)(F)F)c1 | ? | i | -19% | 35% | 1% | i
COc1ccc(OC(=O)N2C/C(=C/c3ccccc3)C(=O)/C(=C\c3ccccc3)C2)cc1 | 7.3µM* | ? | -52% | 3.7µM* | 1% | ?
CC(=O)O[C@H]1[C@H]2O[C@]23[C@@H]2CC[C@]4(O)C[C@@H](O)CC[C@]4(C)C2CC[C@]3(C)[C@H]1c1ccc(=O)oc1 (some centres not stated) | 19% | i | 20% | 0% | 0% | ?
CC12CCC(O)CC1CCC1C2CCC2(C)C(C3=CC(=O)OC3)CCC12O (configuration not stated) | ? | 0.73µM* | 3% | 5.8µM* | -4% | 1.2µM*
O=C1c2ccccc2C(=O)C1C(=O)C(c1ccccc1)c1ccccc1 | 24µM* | . | . | ? | . | .
SMILES | MCF10A rerep | KB-V1 cytotox | RGS4 inhibitor | SW480 rereplic | TSG101-PTAP inh | KB-3-1 tox
CCCCCn1c(=O)c(C(=O)Nc2ccccc2C)c(O)c2ccccc21 | -2% | i | 5% | -7% | 0% | i
CN(C)c1ccc(CCN2CCOCC2)cc1 | 1% | i | -7% | -48%[9.22 µM] | -3% | i
CC(=O)N(C1=NCCCS1)c1ccccc1Cl | 0.58µM* | i | 28% | -14% | -1% | i
CNCC(O)c1cccc(OC(=O)c2ccccc2C)c1 (configuration not stated) | 8% | i | 14%[11.4 µM] | 16% | -6% | i
NC(=O)c1cn(C2OC(CO)C(O)C2O)c2ncnc(N)c12 (configuration not stated) | ? | 0.0073µM*! | 13% | 0.058µM* | -3% | 0.021µM*
N#Cc1ccccc1Cn1cc(C(=O)c2cccs2)c2ccccc21 | 3% | ? | ? | -2% | -11% | i
Cn1c(O)c(C(=O)c2ccccc2)c(=O)n(C)c1=O | -2% | ? | -13% | -1% | 0% | i
CCS(=O)(=O)N1CCCC(C(=O)N2CCC3(CC2)OCCO3)C1 (configuration not stated) | 1% | i | -25% | -5% | -2% | i
CN1CCN(c2ccc3c(c2)S(=O)(=O)c2ccccc2C3=O)CC1 | 27% | i | 14% | -1% | -5% | i
O=C(O)c1[nH]c(=O)[nH]c(=O)c1F | -5% | i | 14% | -6% | -6% | 7.3µM*
C=C(C)[C@H]1Cc2c(ccc3c2O[C@@H]2COc4cc(OC)c(OC)cc4[C@@H]2C3=O)O1 | 3.9µM*! | . | ? | ? | . | .
COc1ccc(C2=CC(c3ccc4c(c3)OCO4)c3c(c4ccccc4oc3=O)O2)cc1OC (configuration not stated) | 2.6µM* | 2.6µM* | -4% | 6.5µM* | 0% | 2.9µM*
Cc1cc([N+](=O)[O-])c2ccccc2[n+]1[O-] | 16µM* | 0.52µM* | -4% | 15µM* | -3% | 0.92µM*
CSc1ccccc1NC(=O)CN(C)CC(=O)c1[nH]c(C)c(C(C)=O)c1C | ? | ? | -47% | 15% | 0% | i
CCCc1nc(SC)ncc1C(=O)Nc1ccc(Cl)cc1C(=O)c1ccccc1 | . | i | 7% | . | . | i
